# In PubChem BioAssay:
# A number with no mark means an inactive call. Inconclusive results are not listed. Active and inactive are the calls of the source. Unless noted, the rule behind the calls is not given here.
# Key:
# [1] = compounds altering viability of human ES cells (AID 493140); conditions: human embryonic stem cell survival screen; hits give high values;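 note: cells exposed to compounds for four days before counting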
# [2] = target: ATP-dependent translocase ABCB1 (Homo sapiens) (UniProt P08183); test: P-glycoprotein substrate transport blockade – cell-based (AID 377; in the data active = fluorescence slope change above about 50%); conditions: MDR1-expressing cells, fluorescent substrate accumulation slope; hits give high values; concentration not given here
# ATP-dependent translocase ABCB1 (Homo sapiens), sequence (P08183 whole entry, looked up): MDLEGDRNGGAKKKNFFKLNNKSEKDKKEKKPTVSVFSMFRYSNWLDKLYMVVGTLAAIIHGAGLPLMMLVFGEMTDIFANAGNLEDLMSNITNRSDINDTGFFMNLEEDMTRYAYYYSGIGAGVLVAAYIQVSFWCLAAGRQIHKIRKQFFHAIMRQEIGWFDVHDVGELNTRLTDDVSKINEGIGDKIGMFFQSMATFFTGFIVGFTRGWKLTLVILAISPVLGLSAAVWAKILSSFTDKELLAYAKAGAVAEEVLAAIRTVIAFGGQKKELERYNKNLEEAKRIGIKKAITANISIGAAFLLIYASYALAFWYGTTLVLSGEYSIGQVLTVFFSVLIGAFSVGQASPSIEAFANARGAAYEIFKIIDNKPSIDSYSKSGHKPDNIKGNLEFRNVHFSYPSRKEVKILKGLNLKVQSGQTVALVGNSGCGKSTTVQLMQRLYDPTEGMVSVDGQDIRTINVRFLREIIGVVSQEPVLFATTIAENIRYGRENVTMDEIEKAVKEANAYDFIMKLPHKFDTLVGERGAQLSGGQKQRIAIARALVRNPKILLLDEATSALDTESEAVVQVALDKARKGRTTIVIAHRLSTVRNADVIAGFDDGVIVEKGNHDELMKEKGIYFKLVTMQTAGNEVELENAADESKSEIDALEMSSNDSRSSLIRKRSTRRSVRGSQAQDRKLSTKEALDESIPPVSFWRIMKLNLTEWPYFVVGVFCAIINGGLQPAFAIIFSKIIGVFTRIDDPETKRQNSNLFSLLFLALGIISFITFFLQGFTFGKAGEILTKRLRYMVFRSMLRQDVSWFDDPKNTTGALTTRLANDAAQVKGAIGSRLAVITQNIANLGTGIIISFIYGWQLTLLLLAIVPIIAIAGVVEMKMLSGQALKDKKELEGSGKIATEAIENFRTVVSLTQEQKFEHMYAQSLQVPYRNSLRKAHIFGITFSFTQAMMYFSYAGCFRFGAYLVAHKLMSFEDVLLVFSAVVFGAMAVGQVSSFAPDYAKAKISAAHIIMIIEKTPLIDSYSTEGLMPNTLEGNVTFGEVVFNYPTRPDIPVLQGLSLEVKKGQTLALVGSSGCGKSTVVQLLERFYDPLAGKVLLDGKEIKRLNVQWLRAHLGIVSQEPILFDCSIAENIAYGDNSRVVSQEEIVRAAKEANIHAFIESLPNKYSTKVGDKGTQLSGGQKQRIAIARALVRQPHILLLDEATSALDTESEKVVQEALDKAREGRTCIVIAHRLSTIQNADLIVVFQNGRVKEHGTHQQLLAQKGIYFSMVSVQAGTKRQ
# [3] = tested on: Hepatitis C virus NS3 helicase; test: blockers of NS3h binding to ssDNA – biochemical, fluorescence polarization, LOPAC1280 library, primary screen (AID 687035; in the data active = inhibition above about 37%); conditions: Purified HCV NS3 helicase, Cy5-dT15 ssDNA binding fluorescence polarization; hits give high values; concentration not given here
# [4] = compounds altering Cy5-DNA-NS3h complex signal – biochemical, LOPAC1280, artefact control for HCV NS3 helicase inhibitor project (AID 687037); conditions: Cy5-DNA-NS3h complex fluorescence interference counterscreen
compound,measurement,setting,value
C=C(NC(=O)C(=C)NC(=O)c1csc(C2=NC3c4csc(n4)C4NC(=O)c5csc(n5)C(C(C)(O)C(C)O)NC(=O)C5CSC(=N5)/C(=C/C)NC(=O)C(C(C)O)NC(=O)c5csc(n5)C3(CC2)NC(=O)C(C)NC(=O)C(=C)NC(=O)C(C)NC(=O)C(C(C)CC)NC2C=Cc3c(C(C)O)cc(nc3C2O)C(=O)OC4C)n1)C(N)=O (centres undefined),survival,[1],0.917
C=C1C(=O)O[C@H]2C1CC/C(C)=C/CC[C@@]1(C)O[C@H]21 (some centres undefined),fluorescence slope change,[2],20.5%
O=C(O)[C@@H]1C[C@H](C(=O)O)N1,inhibition,[3],-1%
same,fluorescence ratio (interference),[4],1.1
O=C(O)[C@@H]1C[C@@H](C(=O)O)N1,inhibition,[3],-1%
same,fluorescence ratio (interference),[4],1
CC(COc1ccc(/C=C/c2ccccc2)cc1)[N+](C)(C)C (centres undefined),inhibition,[3],-1%
same,fluorescence ratio (interference),[4],1
CCOc1ccc2ccccc2c1C(=O)NC1C(=O)N2C1SC(C)(C)C2C(=O)O (centres undefined),fluorescence slope change,[2],71.1% (active)
